HCMV antiviral: qHTS Assay for inhibitors of the human cytomegalovirus (HCMV). HFF cells, HCMV-luciferase reporter, 72 h; active compounds read low. activity change, negative = inhibition, % at 57.5 µM. hit rate 4.5% among 410,000. AID 1259415, 2018; in the data active = activity change below about -60%; inconclusive = no clear call, values can overlap the other calls; inactive = above about -39%
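After 16 h attachment at 37C, HFF cells received test compound and HCMV-luciferase (1 PFU/cell); reporter luminescence read 72 h later, data normalized against buffer-only and known inhibitor Salinomycin.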
HCV inhibitor: qHTS Assay for Inhibitors of Hepatitis C Virus (HCV); Potency, µM (highest dose often 41.8 µM), usual class: inhibitors; AID 651820, 2012; hit rate 3.4% among 340,000; Huh7.5.1 HCVcc-Cre infection, luciferase reporter, 44 h; active = well fitted inhibition curve with a large enough effect; inconclusive = small, poorly fitted or top-dose-only effect, or another doubt; inactive = no such curve, though single readings can be large or run the other way
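Luciferase read-out (15 sec integration) after a 15 min room-temperature substrate step quantifies HCVcc-Cre infection. Cells, 1,000 per well, had compound added 4 h post-plating, then virus at ~0.5 moi, and were cultured 44 h.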
Vaccinia mCherry: qHTS for Stage-Specific Inhibitors of Vaccinia Orthopoxvirus: mCherry Reporter Primary qHTS. Vaccinia virus mCherry reporter infection, fluorescence. Potency, µM (highest dose often 36.5 µM), usual class: inhibitors. hit rate 0.63% among 310,000. AID 720579, 2013; calls by dose curve; tested in A549 cells; note: nearly all actives have a fitted effect of over 35% in size
FMDV antiviral: High Throughput Screening for Foot and Mouth Disease Virus Antivirals | FMDV antiviral cell-based qHTS | Potency, µM (series often up to 57.9 µM), usual class: inhibitors | hit rate 1.2% among 410,000; calls by dose curve; tested in HEK293T cells; note: read-out not given here; nearly all actives have a fitted effect of over 45% in size
Vaccinia Venus: qHTS for Stage-Specific Inhibitors of Vaccinia Orthopoxvirus: Venus Reporter Primary qHTS. Vaccinia virus Venus reporter expression, fluorescence. Potency, µM (titrated, usually from 36.5 µM), hits mostly inhibitors. hit rate 0.46% among 330,000. AID 720580, 2013; calls by dose curve; tested in A549 cells; note: nearly all actives have a fitted effect of over 30% in size
Of the large screens only hits and unclear results are named; the others gave an inactive call; ! = a repeat was not active. A selection: hits, their analogues and other compounds. The true share with any hit is near 7.3%.

CC(C)(Oc1ccc(Cl)cc1)C(=O)Nc1cccnc1	none
C(=N\Nc1nc(Nc2ccccc2)nc(N2CCOCC2)n1)/c1c[nH]c2ccccc12	HCV inhibitor 3.5µM (no result: Vaccinia mCherry, Vaccinia Venus)
Cc1ccc(SC2=C(Sc3ccc(C)cc3)C(=O)c3ccccc3C2=O)cc1	HCV inhibitor inconclusive, FMDV antiviral 25µM
Cc1nc2cc[nH]n2c(=O)c1CCc1ccccc1	none (no result: HCV inhibitor, Vaccinia mCherry, FMDV antiviral, Vaccinia Venus)
Cc1ccc(CC(=O)Nc2ccncc2)cc1	HCMV antiviral inconclusive, HCV inhibitor 13µM, FMDV antiviral inconclusive (no result: Vaccinia mCherry, Vaccinia Venus)
CC(C)C(=O)Nc1ccc(N2CCCC2)c(Cl)c1	Vaccinia mCherry inconclusive, Vaccinia Venus inconclusive
Cc1cc(C)c(C(=O)CC(=O)c2ccccc2Cl)c(O)c1	HCMV antiviral -70
Cc1ccc(-n2nnnc2CNC(=O)c2ccc([N+](=O)[O-])o2)cc1C	HCV inhibitor 22.4µM, Vaccinia mCherry inconclusive, Vaccinia Venus inconclusive
CCCCCCCCCCC[N+](C)(C)CC/C=C1/c2ccccc2Sc2ccc(Cl)cc21	Vaccinia mCherry inconclusive, FMDV antiviral inconclusive, Vaccinia Venus 11µM (no result: HCMV antiviral)
OCc1cc(C(O)CNCCCCCCOCCCCc2ccccc2)ccc1O (configuration not stated)	HCMV antiviral -60.1, HCV inhibitor 8.91µM, Vaccinia mCherry inconclusive
Cc1ccc(-n2nc3c([n+]2[O-])CCc2c-3no[n+]2[O-])cc1	HCMV antiviral -77.8 (no result: Vaccinia mCherry, Vaccinia Venus)
CCCCOn1c(C)c(C(C)=O)c2c3no[n+]([O-])c3ccc21	none
CCCCCn1c(NC(=O)c2ccco2)c(C(=O)OCC)c2nc3ccccc3nc21	HCV inhibitor inconclusive, FMDV antiviral inconclusive (no result: HCMV antiviral)
O=C(O)c1ccc(Nc2c3ccccc3nc3ccccc23)cc1	none
Cc1nc2ccccc2c(=O)n1/N=C/c1ccc(O)cc1O	Vaccinia mCherry inconclusive
CNC(=O)c1cc(-c2cccs2)on1	Vaccinia Venus inconclusive (no result: HCMV antiviral, HCV inhibitor, FMDV antiviral)
C[C@@H]1[C@H](c2ccccc2)OCCS(=O)(=O)N1Cc1ccc(F)cc1	none (no result: HCMV antiviral, HCV inhibitor, FMDV antiviral)
Cc1nc2ccc(NS(=O)(=O)c3ccc(Br)cc3)cc2s1	HCMV antiviral -60, HCV inhibitor inconclusive (no result: Vaccinia mCherry, Vaccinia Venus)
CN(C(=O)CSc1nc2ccc(NC(=O)COc3ccc(F)cc3)cc2s1)c1ccccc1	HCMV antiviral -70, Vaccinia mCherry inconclusive, FMDV antiviral inconclusive, Vaccinia Venus inconclusive (no result: HCV inhibitor)
COc1cccc(-c2csc(N3CCN(C(=S)NCC(C)C)CC3)n2)c1	HCV inhibitor inconclusive, FMDV antiviral inconclusive
COc1ccc2[nH]cc(CCNc3cc(-c4c(C)noc4C)ncn3)c2c1	none (no result: HCMV antiviral, HCV inhibitor, Vaccinia mCherry, Vaccinia Venus)
Cc1nc2ccc(NS(=O)(=O)c3ccc(F)c(F)c3)cc2s1	none (no result: Vaccinia mCherry, Vaccinia Venus)
Cc1cc(Nc2ccc(C)c(C)c2)c2ccccc2n1	HCMV antiviral -63, HCV inhibitor inconclusive, Vaccinia mCherry inconclusive
COc1ccc(NC(=O)C(=O)NCC(c2cccnc2)N2CCc3ccccc32)cc1OC (configuration not stated)	none (no result: HCV inhibitor)
Cc1ccc(S(=O)(=O)c2ccc([N+](=O)[O-])cn2)cc1	HCMV antiviral -94.9, HCV inhibitor inconclusive, Vaccinia mCherry inconclusive, FMDV antiviral 25.1µM
CC(C)=CCCN1CCC(NC(=O)C(O)(c2ccccc2)C2CCCC2)CC1 (configuration not stated)	none (no result: HCMV antiviral, HCV inhibitor, Vaccinia mCherry, Vaccinia Venus)
COc1ccc(C(=O)N/N=C/c2c[nH]c3ccccc23)cc1	none
Cc1ccc(NC(=O)CN2C(=O)c3cccnc3Sc3ccccc32)cc1C	none (no result: HCV inhibitor)
O=C(NCc1cccs1)C(=O)c1cn(CC(=O)N2CCOCC2)c2ccccc12	HCMV antiviral -96
O=C(CC1CS(=O)(=O)CC1CC(=O)Nc1ccc2c(c1)OCCO2)Nc1ccc2c(c1)OCCO2 (configuration not stated)	HCMV antiviral -81, FMDV antiviral inconclusive (no result: Vaccinia mCherry, Vaccinia Venus)
O=C(NCCc1ccccc1)C(=O)NCC1CCCN1S(=O)(=O)c1ccccc1 (configuration not stated)	HCV inhibitor inconclusive, Vaccinia mCherry inconclusive, Vaccinia Venus inconclusive
Cc1cc(NC(=O)CSc2nc3c(sc4ccccc43)c(=O)n2CCCN2CCOCC2)n[nH]1	HCV inhibitor 5.62µM (no result: HCMV antiviral, Vaccinia mCherry, Vaccinia Venus)
CC(C)CN(CC(C)C)CC(O)COc1ccccc1Br (configuration not stated)	HCMV antiviral -76, FMDV antiviral inconclusive
COc1cccc(/C=N/NC(=O)c2cc3cc([N+](=O)[O-])ccc3s2)c1O	HCMV antiviral -104.0, HCV inhibitor inconclusive, Vaccinia mCherry 5.01µM, Vaccinia Venus inconclusive
NC(=S)N=Nc1c(O)n(CCCl)c2ccc(Br)cc12	HCV inhibitor inconclusive, Vaccinia mCherry inconclusive, Vaccinia Venus inconclusive
Cc1ccccc1CS(=O)(=O)c1ncc(Cl)c(C(=O)Nc2ccc(F)cc2)n1	HCMV antiviral -98, FMDV antiviral inconclusive (no result: Vaccinia mCherry, Vaccinia Venus)
CSc1ccccc1NC(=O)CSc1n[nH]c(C)c1[N+](=O)[O-]	none (no result: Vaccinia mCherry, Vaccinia Venus)
CCN1CCc2c(sc(-n3cccc3)c2C(C)NC(=O)Nc2cc(Cl)c(OC)cc2OC)C1 (configuration not stated)	none (no result: HCV inhibitor)
CCOc1ccccc1CNC(=O)C1CCN(c2nnc(-n3c(C)ccc3C)s2)CC1	none (no result: HCV inhibitor)
O=C(Nc1ncccn1)c1ccc([N+](=O)[O-])o1	HCV inhibitor inconclusive
COc1cccc(CNS(=O)(=O)c2ccc(N3CCCCS3(=O)=O)cc2)c1	HCMV antiviral inconclusive (no result: HCV inhibitor)
CNc1nc2cnc(Nc3ccc(F)cc3)cc2n1-c1cccc(C(F)(F)F)c1	none (no result: HCV inhibitor, Vaccinia mCherry, FMDV antiviral, Vaccinia Venus)
O=C(Nc1nnc(-c2ccccc2)s1)C1CCCN(C(=O)c2ccoc2)C1 (configuration not stated)	none (no result: HCMV antiviral, HCV inhibitor, FMDV antiviral)
Cc1cccc(C(=O)N[C@H](C(=O)Nc2ncc(C)s2)C(C)C)c1	HCMV antiviral -107, HCV inhibitor inconclusive, Vaccinia mCherry 13µM, Vaccinia Venus inconclusive
COc1ccc(-c2onc(C)c2-c2cscn2)c(O)c1	none
COc1ccc(S(=O)(=O)N2CCC(C)CC2)cc1OC	none (no result: Vaccinia mCherry, Vaccinia Venus)
CCOC(=O)N1CCN(C(=O)COC(=O)c2cc(Cl)cc(Cl)c2)CC1	none
COC(=O)N1CCC2(CCCN(c3ncccn3)C2)CC1	none (no result: HCMV antiviral, HCV inhibitor, Vaccinia mCherry, Vaccinia Venus)
O=C(CSc1nnc2ccccn12)NCc1ccc2c(c1)OCO2	HCMV antiviral -79 (no result: Vaccinia mCherry, Vaccinia Venus)
Nc1nc(Cl)cc(N2CCC(c3cc(-c4ccc(Cl)cc4Cl)n[nH]3)CC2)n1	HCMV antiviral -100, HCV inhibitor 22µM, FMDV antiviral inconclusive (no result: Vaccinia mCherry, Vaccinia Venus)
CC(OC(=O)c1ccccc1OCC(=O)Nc1ccc(Br)cc1)C(=O)NC1CCCC1 (configuration not stated)	none (no result: HCMV antiviral, HCV inhibitor, FMDV antiviral)
CC(=O)N1CCc2cc(S(=O)(=O)NCCC(=O)NCCc3ccc(C)cc3)ccc21	HCV inhibitor 10µM, FMDV antiviral inconclusive
Cc1ccc(Cl)cc1NC(=O)c1cc2ccccc2cc1O	HCMV antiviral -99.6, HCV inhibitor inconclusive, FMDV antiviral inconclusive (no result: Vaccinia mCherry, Vaccinia Venus)
Cc1cc(NCc2ccccc2)c2ccccc2n1	HCMV antiviral inconclusive, HCV inhibitor 11µM, FMDV antiviral inconclusive (no result: Vaccinia mCherry, Vaccinia Venus)
O=C(c1ccc(COc2ccccc2Cl)o1)N1CCN(Cc2ccc3c(c2)OCO3)CC1	HCV inhibitor inconclusive, FMDV antiviral 35µM!
C=CCn1c(Sc2ncc([N+](=O)[O-])s2)n[nH]c1=O	HCMV antiviral -97.1, HCV inhibitor 6.31µM, FMDV antiviral inconclusive
CCC(=O)Nc1nc(C)c(-c2csc(Nc3ccc(C(=O)O)cc3)n2)s1	Vaccinia mCherry inconclusive

Compound activity as filed in PubChem BioAssay.
